38 compounds from PubChem BioAssay (NCATS) can be followed below.

Inconclusive results are not listed. Activity calls are given as the source filed them. Unless noted, the call rests on the fitted dose curve.

Chain of Cytochrome P450 2C9 (Homo sapiens) (P11712 whole entry, looked up): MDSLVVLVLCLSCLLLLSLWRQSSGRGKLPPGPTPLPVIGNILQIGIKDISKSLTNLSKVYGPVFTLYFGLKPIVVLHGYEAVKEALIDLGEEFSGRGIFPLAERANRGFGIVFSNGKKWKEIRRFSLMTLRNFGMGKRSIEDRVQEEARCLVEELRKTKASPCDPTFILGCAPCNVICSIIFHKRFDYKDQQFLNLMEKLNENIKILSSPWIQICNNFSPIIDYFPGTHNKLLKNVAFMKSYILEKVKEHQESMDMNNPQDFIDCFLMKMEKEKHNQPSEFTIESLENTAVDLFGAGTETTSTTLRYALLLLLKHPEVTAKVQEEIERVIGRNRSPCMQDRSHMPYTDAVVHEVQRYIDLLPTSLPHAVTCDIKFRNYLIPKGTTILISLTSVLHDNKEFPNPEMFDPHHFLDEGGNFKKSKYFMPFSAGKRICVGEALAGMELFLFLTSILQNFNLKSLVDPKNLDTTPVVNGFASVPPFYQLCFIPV

The first assay deals with Cytochrome P450 2C9 (Homo sapiens) (UniProt P11712). Put plainly: Cytochrome P450 family 2 subfamily C member 9 (CYP2C9) small molecule antagonists: luciferase biochemical (cell-free) qHTS assay (AID 1645842; active means well fitted inhibition curve with a large enough effect in the repeat runs; further: potency means the concentration at half of the fitted maximal effect; nearly all actives have a fitted effect of over 55% in size). The settings on record: P450-Glo CYP2C9 enzyme assay, luciferin luminescence; series mostly up to 57.4 µM; activity change, negative = inhibition: at the top concentration. In outline:
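Luminescence, after 20 min with luciferin detection reagent, reflected CYP2C9 turnover during a 1 h NADPH-driven reaction at 37C. Enzyme-substrate mix contained 0.4% bovine serum albumin and was preincubated with compound 10 min at room temperature.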
Regarding `COc1ccc2c(c1OC)C(=O)O[C@H]2[C@@H]1c2cc3c(cc2CCN1C)OCO3`, the Potency is 4.9 µM (active).

Regarding `O=C(Nc1ccc(Br)cc1)c1cc(Br)cc(Br)c1O`, the Potency was 3.47 µM (active).

Regarding `CCCN(CCC)C(=O)Cc1c(-c2ccc(Cl)cc2)nc2ccc(Cl)cn12`, the Potency was 12.3 µM (active).

System in a further assay: not listed separately
As to the kind of experiment: Confirmatory qHTS to identify inhibitors of SARS-CoV-2 cell entry (AID 1645844). Further: nearly all actives have a fitted effect of over 45% in size. Further: potency means the concentration at half of the fitted maximal effect. On activity, negative = inhibition: on the % scale 0 is the no-effect control and ±100 the full control effect. Conditions: SARS-CoV-2 pseudotyped particle cell entry, luciferase; series mostly up to 57.2 µM; activity, negative = inhibition: at the top concentration. In outline: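 HEK293-ACE2 cells (Expi293F stably expressing human ACE2) were pretreated with compounds for 1 hr at 37C, then infected with MLV-based particles carrying Wuhan-Hu-1 spike (C-terminal 19-aa truncation). Luciferase luminescence read after 48 hr; normalized to spike PP (100%) and bald PP (0%).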
A general note: In qHTS, concentration-response curves come from the screen itself.
As for `COc1cccc2c1C(=O)c1c(O)c3c(c(O)c1C2=O)C[C@@](O)(C(=O)CO)C[C@@H]3O[C@H]1C[C@H](N)[C@@H](O)[C@H](C)O1`, the Potency is 0.0961 µM (active).

For `Cc1cc(NS(=O)(=O)c2ccc(N)cc2)nc(C)n1`, the “activity, negative = inhibition” value is -10.8% (inactive).

For the compound `CCCCCCNC(=O)n1cc(F)c(=O)[nH]c1=O`, the Potency is 8.57 µM (active).

For `CNCCC=C1c2ccccc2CCc2ccccc21`, the Potency is 21.5 µM (active).

For `CCOc1ccc2nc3cc(N)ccc3c(N)c2c1`, the Potency is 24.1 µM (active).

`O=C1CN(/N=C/c2ccc([N+](=O)[O-])o2)C(=O)N1`: the Potency is 21.5 µM (active).

For `Nc1nc2[nH]cc(CCc3ccc(C(=O)N[C@@H](CCC(=O)O)C(=O)O)cc3)c2c(=O)[nH]1`, the Potency was 1.92 µM (active).

With `Cc1ccc(Nc2nccc(N(C)c3ccc4c(C)n(C)nc4c3)n2)cc1S(N)(=O)=O`, the Potency is 21.5 µM (active).

For `CN1[C@@H]2CC[C@H]1CC(OC(c1ccccc1)c1ccccc1)C2` (stereo partly drawn), the Potency is 6.81 µM (active).

Consider `CC(C)=CCC/C(C)=C/CC/C(C)=C/CCC(=O)OC/C=C(\C)CCC=C(C)C`, for which the Potency is 9.61 µM (active).

With `Nc1ccn([C@@H]2O[C@H](CO)[C@@H](O)C2O)c(=O)n1` (stereo partly drawn), the Potency was 4.29 µM (active).

In the case of `Oc1ccc(Cl)c2cccnc12`, the Potency is 2.71 µM (active).

With `COC(=O)C1=C(C)NC(C)=C(C(=O)OCC(C)=O)C1c1ccccc1[N+](=O)[O-]` (stereo not drawn), the Potency was 34.1 µM (active).

As for `Cc1cc2c(cc1CC(=O)c1sccc1S(=O)(=O)Nc1onc(C)c1Cl)OCO2`, the “activity, negative = inhibition” value is 0% (inactive).

Take `Cc1nc2ccc(CN(C)c3ccc(C(=O)N[C@@H](CCC(=O)O)C(=O)O)s3)cc2c(=O)[nH]1`: the Potency is 0.0271 µM (active).

In the case of `CC(C)OC(=O)OCOP(=O)(CO[C@H](C)Cn1cnc2c(N)ncnc21)OCOC(=O)OC(C)C`, the Potency is 0.0152 µM (active).

As for `C[n+]1c2cc(N)ccc2cc2ccc(N)cc21` (tested in a mixture with another compound), the Potency is 6.07 µM (active).

As to `Cc1c(C)c2c(c(C)c1O)CCC(C)(COc1ccc(CC3SC(=O)NC3=O)cc1)O2` (stereo not drawn), the Potency was 34.1 µM (active).

Regarding `CCN(CC)C(C)CN1c2ccccc2Sc2ccccc21` (stereo not drawn), the Potency is 0.0383 µM (active).

System in a further assay: not listed separately
Put plainly: Cytotoxicity counterscreen for inhibitors of SARS-CoV-2 cell entry (AID 1645845). Further: nearly all actives have a fitted effect of over 50% in size. On activity change, negative = cytotoxicity: on the % scale 0 is the no-effect control and ±100 the full control effect. The settings on record: cell viability (SARS-CoV-2 entry assay cells); series mostly up to 57.1 µM; activity change, negative = cytotoxicity: at the top concentration. In outline: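 Expi293F/hACE2 cells seeded overnight; cpd pin-transferred in DMSO, 1 h preincubation, + media, 48 h 37 C 5% CO2; ATPLite 1step luminescence; normalized to cells and no cells.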
For the compound `COc1cccc2c1C(=O)c1c(O)c3c(c(O)c1C2=O)C[C@@](O)(C(=O)CO)C[C@@H]3O[C@H]1C[C@H](N)[C@@H](O)[C@H](C)O1`, the “activity change, negative = cytotoxicity” value is -24.6% (inactive).

For `Cc1cc(NS(=O)(=O)c2ccc(N)cc2)nc(C)n1`, the compound was called inactive.

As for `Nc1c(I)cc(I)c(C(=O)N(CCC(=O)O)c2ccccc2)c1I`, the compound was classed as inactive.

With `O=C(Nc1ccc(Br)cc1)c1cc(Br)cc(Br)c1O`, the “activity change, negative = cytotoxicity” value was -28.4% (inactive).

For the compound `CC(C)Cn1cnc2c(N)nc3ccccc3c21`, the Potency entry is “inactive”.

As for `CCOC(=O)C1=C(COCCN)NC(C)=C(C(=O)OC)C1c1ccccc1Cl` (stereo not drawn), the “activity change, negative = cytotoxicity” value was -1.22% (inactive).

In the case of `CCCCCCNC(=O)n1cc(F)c(=O)[nH]c1=O`, the “activity change, negative = cytotoxicity” value is -15.5% (inactive).

`O=C(NCC(O)CO)c1c(I)c(C(=O)NCC(O)CO)c(I)c(N(CCO)C(=O)CO)c1I` (stereo not drawn): the result was inactive.

For the compound `CNCCC=C1c2ccccc2CCc2ccccc21`, the “activity change, negative = cytotoxicity” value is -26.3% (inactive).

As for `CS(=O)(=O)c1ccc([C@@H](O)[C@@H](CO)NC(=O)C(Cl)Cl)cc1`, the “activity change, negative = cytotoxicity” value was 0.303% (inactive).

With `OC[C@@H](O)[C@@H](O[C@@H]1O[C@H](CO)[C@H](O)[C@H](O)[C@H]1O)[C@H](O)[C@@H](O)CO`, the result was inactive.

On to `CC(=O)CC(c1ccc([N+](=O)[O-])cc1)c1c(O)c2ccccc2oc1=O` (stereo not drawn), for which the compound was called inactive.

`Nc1nc2[nH]cc(CCc3ccc(C(=O)N[C@@H](CCC(=O)O)C(=O)O)cc3)c2c(=O)[nH]1`: the Potency entry is “inactive”.

For the compound `c1ccc2sc(SN3CCOCC3)nc2c1`, the result was inactive.

As for `CN1[C@@H]2CC[C@H]1CC(OC(c1ccccc1)c1ccccc1)C2` (stereo partly drawn), the “activity change, negative = cytotoxicity” value is 4.04% (inactive).

Turning to `CCC[C@@]1(CCc2ccccc2)CC(O)=C([C@H](CC)c2cccc(NS(=O)(=O)c3ccc(C(F)(F)F)cn3)c2)C(=O)O1`, the “activity change, negative = cytotoxicity” value was -3.66% (inactive).

As to `CC(C)=CCC/C(C)=C/CC/C(C)=C/CCC(=O)OC/C=C(\C)CCC=C(C)C`, the “activity change, negative = cytotoxicity” value was -11.8% (inactive).

`Nc1ccn([C@@H]2O[C@H](CO)[C@@H](O)C2O)c(=O)n1` (stereo partly drawn): the “activity change, negative = cytotoxicity” value was -2.49% (inactive).

Take `CNCCCCOc1ccccc1Cc1ccccc1`: the outcome was inactive.

`O=C(O)Cc1cccc(-c2cc(CCCCCCc3ccc(O[C@H]4O[C@H](CO)[C@@H](O)[C@H](O)[C@@H]4O)c(-c4cccc(CC(=O)O)c4)c3)ccc2O[C@H]2O[C@H](CO)[C@@H](O)[C@H](O)[C@@H]2O)c1`: the activity change, negative = cytotoxicity is 4.02% [at 0.702 µM] (inactive).

With `CC(C)[C@H]1C(=O)N2CCC[C@H]2[C@]2(O)O[C@](NC(=O)[C@@H]3C[C@@H]4c5cccc6[nH]cc(c56)C[C@H]4N(C)C3)(C(C)C)C(=O)N12`, the outcome was inactive.

As for `COC(=O)C1=C(C)NC(C)=C(C(=O)OCC(C)=O)C1c1ccccc1[N+](=O)[O-]` (stereo not drawn), the “activity change, negative = cytotoxicity” value was -15.5% (inactive).

For the compound `CCOC(=O)c1ccccc1O`, the outcome was inactive.

Regarding `Cc1cc2c(cc1CC(=O)c1sccc1S(=O)(=O)Nc1onc(C)c1Cl)OCO2`, the Potency entry is “inactive”.

As for `CC(=O)OCC(=O)[C@H]1CC[C@H]2[C@@H]3CCC4=CC(=O)CC[C@]4(C)[C@H]3CC[C@]12C`, the “activity change, negative = cytotoxicity” value is -9.19% (inactive).

Consider `N#Cc1ccc2c(c1)N(CCCN1CCC(O)CC1)c1ccccc1S2`, for which the “activity change, negative = cytotoxicity” value was -26.9% (inactive).

Consider `O=C(O)CCCCC1CCSS1` (stereo not drawn), for which the result was inactive.

For `Cc1nc2ccc(CN(C)c3ccc(C(=O)N[C@@H](CCC(=O)O)C(=O)O)s3)cc2c(=O)[nH]1`, the Potency entry is “inactive”.

Turning to `CC(C)OC(=O)OCOP(=O)(CO[C@H](C)Cn1cnc2c(N)ncnc21)OCOC(=O)OC(C)C`, the “activity change, negative = cytotoxicity” value was -10.9% (inactive).

With `Cc1c(C)c2c(c(C)c1O)CCC(C)(COc1ccc(CC3SC(=O)NC3=O)cc1)O2` (stereo not drawn), the Potency result was “inactive”.

`CCN(CC)C(C)CN1c2ccccc2Sc2ccccc21` (stereo not drawn): the compound was called inactive.
